Activity calls are given as the source filed them. The calls were made as follows: active = hit-call score of the fitted dose curve at least 0.9, where 1 is the maximum; inactive = score below 0.9.
Assay: ATG_Sox_CIS: Attagene CIS-FACTORIAL HepG2 Assay for human SRY-box transcription factor (SOX) (AID 2282960)
Conditions: HepG2 Attagene cis-factorial SOX reporter, mRNA; actives raise or lower the signal
Protocol: ATG_CIS is a cell-based, multiplexed-readout assay that uses HepG2, a human liver cell line, with measurements taken at 24 hours after chemical dosing in a 24-well plate.ATG_Sox_CIS is one of 52 assay component(s) measured or calculated from the ATG_CIS assay. It is designed to make measurements of mRNA induction, a form of inducible reporter, as detected with fluorescence intensity signals by Reverse transcription polymerase chain reaction (RT-PCR) and Capillary electrophoresis technology.Data from the assay component ATG_Sox_CIS was analyzed into 1 assay endpoint. This assay endpoint, ATG_Sox_CIS, was analyzed with bidirectional fitting relative to DMSO as the negative control and baseline of activity. Using a type of inducible reporter, measures of mRNA for gain or loss-of-signal activity can be used to understand the reporter gene at the transcription factor-level as they relate to the gene SOX1. Furthermore, this assay endpoint can be referred to as a primary readout, because this assay has produced multiple assay endpoints where this one serves a reporter gene function. To generalize the intended target to other relatable targets, this assay endpoint is annotated to the dna binding intended target family, where the subfamily is HMG box protein.
Human liver HepG2 cells are transiently transfected with multiple reporter transcription units (MRTUs) in 6-well plates using FuGene 6 reagent (Roche; 3 ml FuGene/1 mg DNA). The MRTU constructs are regulated by a cis-regulating element (promoter). […] A major difference between the CIS and TRANS system is that in CIS activities of endogenous TFs are measured, whereas the TRANS assay evaluates changes in activities of exogenous, chimeric NR-Gal4 proteins. […] At the end of 24 hour incubation, total RNA was isolated using TriZol reagent (Invitrogen). The isolated RNA is then reverse-transcribed using oligo(dT) primer and Mo-MLV reverse transcriptase (Invitrogen) with DNAse I (Ambion) treatment for 30 min. The one-tenth of the produced cDNA was amplified by PCR using Taq DNA polymerase (Invitrogen) and two reporter sequence-specific primers. The PCR products were fluorescently labeled by primer extension with 6-arboxyfluorescein (6-FAM) 5'-labeled reporter sequence-specific primer (2 min at 95 C, 20 s at 68 C and 10 min at 72 C) and these products were digested with 5U of HpaI (New England Biolabs) for 2h at 37 C. The fragments were purified using Qiaquick PCR columns (Qiagen), analyzed on an ABI 3130xL genetic analyzer (Applied Biosystems) with peak positions identified by using a set of X-rhodamine (ROX)-labeled MapMarker1000 molecular weight standards (BioVentures). The raw capillary electrophoresis data was processed using Attagraph software (Attagene).

Row | Compound | outcome | AC50
1 | Nc1ccc(N=Nc2ccccc2)c(N)n1 | inactive | 
2 | CCCCC(CC)COCC1CO1 (stereo not given) | inactive | 
3 | CC=C1CC2C=CC1C2 (stereo not given) | inactive | 
4 | C=CC(C)(CCC=C(C)C)OC(=O)C(C)C (stereo not given) | inactive | 
5 | CCCCCc1ccc(Cl)cc1 | inactive | 
6 | CCC(CC)C(=O)O | inactive | 
7 | OCCCS | inactive | 
8 | C=CCOCC(O)CCl (stereo not given) | inactive | 
9 | CCC(C)OC(=O)c1ccc(O)cc1 (stereo not given) | inactive | 
10 | C=C[C@](C)(O)CC[C@@H]1[C@@]2(C)CCCC(C)(C)[C@@H]2CC[C@@]1(C)O | inactive | 
11 | CCCCCCOC(=O)C(C)CC (stereo not given) | inactive | 
12 | CCN(CCC#N)c1ccc(N=Nc2c(Cl)cc([N+](=O)[O-])cc2Cl)cc1 | inactive | 
13 | [Cl][In]([Cl])[Cl] | inactive | 
14 | O=C1Nc2ccccc2C1(c1ccc(O)cc1)c1ccc(O)cc1 |  | 63.9 µM (active)
15 | CCCCCC/C=C/C=O | inactive | 
16 | CCCCCCCC[N+](C)(CCCCCCCC)CCCCCCCC | inactive | 
17 | O=C1CCCCCCCCCCCCCCCO1 | inactive | 
18 | CC1(C)O[C@@H]2C[C@H]3[C@@H]4C[C@H](F)C5=CC(=O)C=C[C@]5(C)[C@@]4(F)[C@@H](O)C[C@]3(C)[C@]2(C(=O)CO)O1 | inactive | 
19 | CC(=O)Oc1ccc(C(C)=O)cc1 | inactive | 
20 | CC(=O)c1ccc[nH]1 | inactive | 

Row | Compound | outcome | AC50
21 | CC[C@H]1OC(=O)[C@H](C)[C@@H](O[C@H]2C[C@@](C)(OC)[C@@H](O)[C@H](C)O2)[C@H](C)[C@@H](O[C@@H]2O[C@H](C)C[C@H](N(C)C)[C@H]2O)[C@](C)(O)C[C@@H](C)C(=NOCOCCOC)[C@H](C)[C@@H](O)[C@]1(C)O | inactive | 
22 | O=CC1CC1 | inactive | 
23 | N[C@H]1C(O)O[C@H](CO)[C@H](O)[C@@H]1O (stereo not given in full) | inactive | 
24 | FC(F)(F)C(=NOCC1OCCO1)c1ccc(Cl)cc1 | inactive | 
25 | Cc1cc(O)c(Cl)c(C)c1Cl | inactive | 
26 | CC1=CC[C@H](C(C)C)C=C1 | inactive | 
27 | COC(=O)c1ccccc1OC | inactive | 
28 | OCCc1ccncc1 | inactive | 
29 | CCCCCCCCO[C@@H]1O[C@H](CO)[C@@H](O)[C@H](O)[C@H]1O | inactive | 
30 | C#CC1(O)CC[C@H]2[C@@H]3CCC4=CCCC[C@@H]4[C@H]3CC[C@@]21C (stereo not given in full) | inactive | 
31 | CCN(CC#N)c1cccc(C)c1 | inactive | 
32 | Clc1nc2ccccc2s1 | inactive | 
33 | CC(CC=O)CCCC(C)(C)O (stereo not given) | inactive | 
34 | c1c[nH]cn1 | inactive | 
35 | O=C(O)c1cc2ccccc2nc1C(=O)O | inactive | 
36 | O=C1CCCC(=O)O1 | inactive | 
37 | COCCCOCCCOC | inactive | 
38 | O=C1CCC(=O)N1Cl | inactive | 
39 | CCO[Si](CCCN=C=O)(OCC)OCC | inactive | 
40 | O=C(O)Cc1c(Cl)ccc(Cl)c1Cl | inactive | 

From PubChem BioAssay (EPA / NIEHS)
